Results filed as inconclusive are left out. The source made the active and inactive calls. The calls were made as follows: active = hit-call score of the fitted dose curve at least 0.9, where 1 is the maximum; inconclusive = response in the unintended direction; inactive = score below 0.9.

Sequence of human Constitutive Androstane Receptor (CAR), NR1I3 (gene 9970) (Q14994 whole entry, looked up): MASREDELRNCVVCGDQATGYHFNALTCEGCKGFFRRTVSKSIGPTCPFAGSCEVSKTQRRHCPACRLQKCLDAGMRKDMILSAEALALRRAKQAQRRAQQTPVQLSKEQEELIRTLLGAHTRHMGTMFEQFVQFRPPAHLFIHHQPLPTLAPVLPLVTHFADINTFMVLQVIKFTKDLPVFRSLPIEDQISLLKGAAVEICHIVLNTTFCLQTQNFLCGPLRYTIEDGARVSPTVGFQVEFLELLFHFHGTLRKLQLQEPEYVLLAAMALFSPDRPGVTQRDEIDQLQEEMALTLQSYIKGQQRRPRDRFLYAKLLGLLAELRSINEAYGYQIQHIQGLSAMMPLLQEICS
Sequence of human Peripheral-type Benzodiazepine Receptor (PBR), TSPO (gene 706) (P30536 whole entry, looked up): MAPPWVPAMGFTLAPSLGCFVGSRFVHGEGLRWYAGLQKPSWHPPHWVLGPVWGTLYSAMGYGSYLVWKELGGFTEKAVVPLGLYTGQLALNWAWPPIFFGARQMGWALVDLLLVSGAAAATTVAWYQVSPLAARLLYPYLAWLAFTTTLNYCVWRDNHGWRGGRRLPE
Sequence of human Serotonin, 5-Hydroxytryptamine Receptor 3 (5HT3), HTR3A (gene 3359) (P46098 whole entry, looked up): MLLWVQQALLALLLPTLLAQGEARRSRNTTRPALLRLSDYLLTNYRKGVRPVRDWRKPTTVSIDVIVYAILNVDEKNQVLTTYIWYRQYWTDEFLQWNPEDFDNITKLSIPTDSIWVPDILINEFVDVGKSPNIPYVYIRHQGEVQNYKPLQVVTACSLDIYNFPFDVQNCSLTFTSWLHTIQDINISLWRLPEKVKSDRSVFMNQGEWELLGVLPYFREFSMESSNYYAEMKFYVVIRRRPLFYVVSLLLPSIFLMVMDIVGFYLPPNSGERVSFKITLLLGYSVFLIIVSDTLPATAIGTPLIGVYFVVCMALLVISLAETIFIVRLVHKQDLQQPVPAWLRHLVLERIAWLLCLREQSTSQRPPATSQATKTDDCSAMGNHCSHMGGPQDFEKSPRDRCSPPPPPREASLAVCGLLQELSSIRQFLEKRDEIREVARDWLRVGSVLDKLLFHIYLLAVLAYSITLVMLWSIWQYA

The first experiment deals with human Serotonin, 5-Hydroxytryptamine Receptor 3 (5HT3), HTR3A (gene 3359) (UniProt P46098). As to the kind of experiment: NVS_LGIC_h5HT3: NovaScreen (NVS) Ligand-Gated Ion Channel Assay for human Serotonin, 5-Hydroxytryptamine Receptor 3 (5HT3) (AID 2283325). In a few lines:
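Radioligand displacement binding to human 5-HT3 from HEK293 membranes, read by filter-based scintillation counting after 1 h. Screen at 25 uM in duplicate; chemicals passing threshold were retested in concentration-response up to 50 uM.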
As for `Cc1cccc(N)c1N`, the molecule was classed as inactive.
Still for that read-out and setting: the value for `Brc1ccc(Oc2ccccc2)cc1` was “inactive”; that for `CC(C)N(Cc1ccccc1)C(=O)C(C)(C)C` was “inactive”.
As for `Nc1ccc(N=Nc2ccccc2)cc1`, the AC50 (usually the midpoint of the concentration-response curve, whichever way the signal moves) is 11.4 µM (active).
`c1ccc(N=Nc2ccccc2)cc1`: the outcome was inactive.
In the case of `ClCCOCCCl`, the AC50 was 1.38 µM (active).

The target in another experiment is rat Gamma-Aminobutyric Acid Type A Receptor, Non-Selective (GABAR-NonSelective), Gabra1 (gene 29705) (UniProt P62813). Briefly: NVS_LGIC_rGABAR_NonSelective: NovaScreen (NVS) Ligand-Gated Ion Channel Assay for rat Gamma-Aminobutyric Acid Type A Receptor, Non-Selective (GABAR-NonSelective) (AID 2283326). In a few lines: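 Radioligand displacement on rat whole-brain extract, 1 h, filter scintillation readout; signal loss fitted versus DMSO. Primary screen in duplicate at 25 uM; hits (e.g. ≥30% inhibition) retested in concentration-response up to 50 uM.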
Sequence of rat Gamma-Aminobutyric Acid Type A Receptor, Non-Selective (GABAR-NonSelective), Gabra1 (gene 29705) (P62813 whole entry, looked up): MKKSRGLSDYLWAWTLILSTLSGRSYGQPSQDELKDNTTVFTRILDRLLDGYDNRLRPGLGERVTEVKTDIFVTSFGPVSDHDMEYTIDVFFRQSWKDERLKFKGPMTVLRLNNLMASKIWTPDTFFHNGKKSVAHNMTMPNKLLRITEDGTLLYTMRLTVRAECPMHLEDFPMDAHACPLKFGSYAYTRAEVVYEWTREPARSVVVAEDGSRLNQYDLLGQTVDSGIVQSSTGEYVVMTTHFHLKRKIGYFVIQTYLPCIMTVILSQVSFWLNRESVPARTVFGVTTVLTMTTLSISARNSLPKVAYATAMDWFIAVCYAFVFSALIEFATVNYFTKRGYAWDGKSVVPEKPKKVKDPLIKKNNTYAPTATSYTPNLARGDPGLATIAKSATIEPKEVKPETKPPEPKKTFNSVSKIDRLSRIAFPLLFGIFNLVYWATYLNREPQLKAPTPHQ
With `O=C(O)C1C2CCC(O2)C1C(=O)O` (stereo not given), the AC50 is 2.14 µM (active).
In the case of `Nc1ccc(N=Nc2ccccc2)cc1`, the result was inactive.
As for `CCC(C)c1ccc(O)cc1` (stereo not given), the call was inactive.

The target in another experiment is human Constitutive Androstane Receptor (CAR), NR1I3 (gene 9970) (UniProt Q14994). As to the kind of experiment: NVS_NR_hCAR_Agonist: NovaScreen (NVS) Nuclear Receptor Binding Assay for human Constitutive Androstane Receptor Agonism (CAR) (AID 2283328). In a few lines:
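Cell-free TR-FRET binding readout with extracted human CAR protein, read 1 h after dosing. Gain of signal fitted against DMSO baseline. Single-concentration duplicates at 25 uM, then concentration-response up to 50 uM for actives.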
On to `CC(C)(C)OOC(C)(C)CCC(C)(C)OOC(C)(C)C`, for which the molecule was called inactive.
Take `Nc1ccc(N=Nc2ccccc2)cc1`: the molecule was called inactive.
Consider `c1ccc2c(c1)-c1cccc3cccc-2c13`, for which the molecule was classed as inactive.
For `Cc1cc(N=Nc2ccccc2C)ccc1N`, the molecule was called inactive.
For the molecule `CCCSC(=O)N(CCC)CCC`, the outcome was inactive.

A further experiment has as its target human Peripheral-type Benzodiazepine Receptor (PBR), TSPO (gene 706) (UniProt P30536). As to the kind of experiment: NVS_MP_hPBR: NovaScreen (NVS) Membrane Protein Assay for human Peripheral-type Benzodiazepine Receptor (PBR) (AID 2283331).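 Also: hits reduce radioligand binding relative to DMSO baseline.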 In a few lines: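 Human colonic cell membranes were incubated with test chemical for 1 hour; radioligand binding was measured by filter-based scintillation counting. Primary screen ran in duplicate at 25 uM, with actives followed in concentration series; loss of signal versus DMSO baseline.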
Turning to `O=C(Nc1ccccc1)c1ccccc1I`, the AC50 was 1.46 µM (active).
The same measure, in the same setting: next, `Cc1ccc(N=C=O)cc1N=C=O`: 4.24 µM (active).
With `CC(C)COC(=O)c1ccccc1C(=O)OCC(C)C`, the call was inactive.
Take `CN(C)c1ccc(C(=O)c2ccc(N(C)C)cc2)cc1`: the AC50 was 10.2 µM (active).
`Cc1cc(N=Nc2ccccc2C)ccc1N`: the AC50 is 36.2 µM (active).

A further experiment deals with rat Peripheral-type Benzodiazepine Receptor (PBR), Tspo (gene 24230) (UniProt P16257). As to the kind of experiment: NVS_MP_rPBR: NovaScreen (NVS) Membrane Protein Assay for rat Peripheral-type Benzodiazepine Receptor (PBR) (AID 2283335). In a few lines: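 Rat kidney membranes; radioligand binding with displacement, filter-based scintillation counting, 1 h incubation. Primary screen in duplicate at 25 uM, actives followed in concentration series; loss of binding vs DMSO.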
Sequence of rat Peripheral-type Benzodiazepine Receptor (PBR), Tspo (gene 24230) (P16257 whole entry, looked up): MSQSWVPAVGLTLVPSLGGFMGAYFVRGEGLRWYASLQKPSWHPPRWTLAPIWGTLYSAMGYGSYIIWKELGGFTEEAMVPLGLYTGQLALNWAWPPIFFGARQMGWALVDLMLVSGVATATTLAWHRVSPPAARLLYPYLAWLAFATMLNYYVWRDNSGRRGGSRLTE
On to `O=C(Nc1ccccc1)c1ccccc1I`, for which the AC50 was 1.61 µM (active).
Regarding `Nc1ccc(N=Nc2ccccc2)cc1`, the AC50 was 11 µM (active).
On to `CCCCOC(=O)c1ccccc1C(=O)OCc1ccccc1`, for which the outcome was inactive.
In the case of `CC(C)COC(=O)c1ccccc1C(=O)OCC(C)C`, the molecule was classed as inactive.
On the same count and under the same terms, the value for `CN(C)c1ccc(C(=O)c2ccc(N(C)C)cc2)cc1` was “inactive”.
On to `Cc1cc(N=Nc2ccccc2C)ccc1N`, for which the AC50 is 14 µM (active).

The values above are taken from PubChem BioAssay (EPA / NIEHS).
